Laboratory results taken from the supplement of paper PMC10849652.
About 7,900 targets were measured; listed, in parts, are those with a hit and a random draw of the rest. About 0.6% of all pairs of compound and target were hits.

Columns and labels:
Experiment in all cases: log2 fold change, soluble protein after heating vs DMSO (PISA); higher = thermal stabilisation; K562 cells, 10 uM, 30 min; active = over 0.2 and 3.5 SD of the protein, either way, in both replicates (recomputed)
[1] = compound: CC1=C(C=C(C=C1)NC(=O)C2=CC(=CC=C2)C(C)(C)C#N)NC3=CC4=C(C=C3)N=CN(C4=O)C
In short: (§1)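 Thermal stability values are relative to control samples and come from duplicates. They are expressed as log2 fold changes. For measurement, K562 cells (2×10^6 cells/mL) received 10 μM compound for 30 min, and aliquots were heated for 3 min over 48°C-58°C, pooled, and extracted at 4°C in PBS with 0.5% NP-40. Soluble protein, the supernatant after 21,000xg for 90 min, was quantified by TMTpro 16plex LC-MS/MS with equalised channel sums.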

[2] = compound: CC1=C(C=C(C=C1)NC(=O)C2=CC(=CC=C2)N(C)C)NC(=O)C3=CC=C(C=C3)O
In short: as §1

[3] = compound: CC1=CC=C(C=C1)SC2=C3C=C(SC3=CN=C2)C(=O)N
In short: as §1

[4] = compound: CC1=NC(=CC=C1)C2=C(N=C(N2)C(C)(C)C)C3=CC4=NC=CN=C4C=C3
In short: as §1

[5] = compound: CCCCN(Cc1ccc(C(=O)NO)cc1)C(=O)Nc1ccccc1 [Nexturastat A]
In short: as §1

[6] = compound: CCCS(=O)(=O)Nc1ccc(F)c(C(=O)c2c[nH]c3ncc(-c4ccc(Cl)cc4)cc23)c1F [vemurafenib]
In short: as §1

[7] = compound: CCCS(=O)(=O)Nc1ccc(F)c(C(=O)c2c[nH]c3ncc(Cl)cc23)c1F
In short: as §1

[8] = compound: CCCc1cc(C)[nH]c(=O)c1CNC(=O)c1cc(-c2ccnc(N3CCN(C)CC3)c2)cc2c1cnn2C(C)C
In short: as §1

[9] = compound: CCN(CC)Cc1ccc2cc(COC(=O)Nc3ccc(C(=O)NO)cc3)ccc2c1 [givinostat]
In short: as §1

[10] = compound: CCN(CCCOc1ccc2c(Nc3cc(CC(=O)Nc4cccc(F)c4)[nH]n3)ncnc2c1)CCOP(=O)(O)O [barasertib]
In short: as §1

[11] = compound: CC[C@@H]1C(=O)N(C)c2cnc(Nc3ccc(C(=O)NC4CCN(C)CC4)cc3OC)nc2N1C1CCCC1
In short: as §1

[12] = compound: CC[C@@H]1C(=O)N(C)c2cnc(Nc3ccc(C(=O)N[C@H]4CC[C@H](N5CCN(CC6CC6)CC5)CC4)cc3OC)nc2N1C(C)C [volasertib]
In short: as §1

[13] = compound: CC[C@H](C)N1C=C(C2=C(C=C(C=C21)C3=CN=C(C=C3)N4CCNCC4)C(=O)NCC5=C(C=C(NC5=O)C)C)C
In short: as §1

[14] = compound: CC[C@H](C)[C@@H](C(=O)N[C@@H]([C@@H](C)O)C(=O)N[C@@H](CC(C)C)C(=O)[C@]1(CO1)C)NC(=O)[C@H]([C@@H](C)CC)N(C)C(=O)C [epoxomicin]
In short: as §1

[15] = compound: CCn1c(C(=O)N(C2CC2)C2CC2)cc2c3c(ncn3C)c(Nc3cc(C)n(C)n3)nc21
In short: as §1

[16] = compound: CCn1cc(-c2ccnc3[nH]c(-c4cccc(CN(C)C)c4)cc23)c(-c2ccc(NC(=O)N(C)C)cc2)n1
In short: as §1

[17] = compound: CN(C)CC(=O)Nc1ccc2[nH]c(=O)c3ccccc3c2c1
In short: as §1

[18] = compound: CN(CCOC1=CC=C(C=C1)C[C@H]2C(=O)NC(=O)S2)C3=CC=CC=N3 (racemic) [rosiglitazone]
In short: as §1

[19] = compound: CN1C2=C(C3=C1C(=O)N(N=C3)CC4=CC(=CC=C4)N)SC(=C2)S(=O)C
In short: as §1

[20] = compound: CN1CCC(CNc2ccc3ncc(-c4cccc(OC(F)(F)F)c4)n3n2)CC1
In short: as §1

Measured: log2 fold change

STX17 (UniProt P56962)
Sequence of UniProt P56962 (P56962 whole entry, looked up): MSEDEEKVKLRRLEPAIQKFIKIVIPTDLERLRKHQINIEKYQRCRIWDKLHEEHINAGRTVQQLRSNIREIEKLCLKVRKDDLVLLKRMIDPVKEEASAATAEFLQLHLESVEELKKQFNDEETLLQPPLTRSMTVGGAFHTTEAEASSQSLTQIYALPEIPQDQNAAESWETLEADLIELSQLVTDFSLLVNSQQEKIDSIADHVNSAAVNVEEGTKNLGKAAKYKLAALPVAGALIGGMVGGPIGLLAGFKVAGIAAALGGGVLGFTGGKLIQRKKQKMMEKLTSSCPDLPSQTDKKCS
active: [12] -0.357
inactive: [1] -0.036 | [2] -0.064 | [3] -0.023 | [4] 0.039 | [5] 0.126 | [6] 0.12 | [7] 0.12 | [8] -0.07 | [9] 0.152 | [10] 0.011 | [11] -0.273 | [13] -0.06 | [14] 0.062 | [15] -0.067 | [16] 0.011 | [17] -0.02 | [18] 0.089 | [19] -0.126 | [20] -0.278

TAX1BP1 (UniProt Q86VP1)
Sequence of UniProt Q86VP1 (Q86VP1 whole entry, looked up): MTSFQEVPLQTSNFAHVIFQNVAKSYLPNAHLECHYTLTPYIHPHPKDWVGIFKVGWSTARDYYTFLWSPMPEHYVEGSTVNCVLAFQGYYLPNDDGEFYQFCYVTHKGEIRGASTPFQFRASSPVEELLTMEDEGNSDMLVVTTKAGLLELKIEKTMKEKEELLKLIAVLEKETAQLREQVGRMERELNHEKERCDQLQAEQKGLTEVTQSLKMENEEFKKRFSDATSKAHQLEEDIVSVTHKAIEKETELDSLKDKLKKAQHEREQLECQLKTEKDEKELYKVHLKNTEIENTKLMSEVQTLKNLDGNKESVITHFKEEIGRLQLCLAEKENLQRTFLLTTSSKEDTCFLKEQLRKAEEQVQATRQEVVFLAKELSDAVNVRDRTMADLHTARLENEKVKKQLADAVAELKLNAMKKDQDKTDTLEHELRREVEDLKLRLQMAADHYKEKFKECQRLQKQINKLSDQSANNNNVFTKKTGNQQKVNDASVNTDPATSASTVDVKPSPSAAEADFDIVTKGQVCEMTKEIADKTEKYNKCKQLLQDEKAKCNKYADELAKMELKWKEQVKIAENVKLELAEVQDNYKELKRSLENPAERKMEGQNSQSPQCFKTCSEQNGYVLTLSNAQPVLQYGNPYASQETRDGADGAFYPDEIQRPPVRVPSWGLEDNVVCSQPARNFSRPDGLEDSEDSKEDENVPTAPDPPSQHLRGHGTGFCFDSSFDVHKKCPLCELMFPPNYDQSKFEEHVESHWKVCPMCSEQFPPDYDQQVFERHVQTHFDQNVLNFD
inactive: [1] 0.031 | [2] -0.005 | [3] -0.014 | [4] -0.026 | [5] -0.014 | [6] -0.003 | [7] 0.011 | [8] -0.055 | [9] -0.033 | [10] -0.061 | [11] -0.144 | [13] -0.081 | [14] -0.027 | [15] 0.055 | [16] -0.067 | [17] 0 | [18] -0.011 | [19] -0.001 | [20] 0.003
active: [12] -0.298

SPTBN1 (UniProt Q01082)
inactive: [1] 0.018 | [2] 0.02 | [3] 0.004 | [4] -0.036 | [5] 0.088 | [6] 0.058 | [7] 0.006 | [8] 0.051 | [9] 0.049 | [10] 0.019 | [11] 0.009 | [12] -0.163 | [13] 0.079 | [14] -0.024 | [15] -0.048 | [16] 0.013 | [17] 0.018 | [18] 0.001 | [19] 0.081 | [20] 0.048

TFR2 (UniProt Q9UP52)
Sequence of UniProt Q9UP52 (Q9UP52 whole entry, looked up): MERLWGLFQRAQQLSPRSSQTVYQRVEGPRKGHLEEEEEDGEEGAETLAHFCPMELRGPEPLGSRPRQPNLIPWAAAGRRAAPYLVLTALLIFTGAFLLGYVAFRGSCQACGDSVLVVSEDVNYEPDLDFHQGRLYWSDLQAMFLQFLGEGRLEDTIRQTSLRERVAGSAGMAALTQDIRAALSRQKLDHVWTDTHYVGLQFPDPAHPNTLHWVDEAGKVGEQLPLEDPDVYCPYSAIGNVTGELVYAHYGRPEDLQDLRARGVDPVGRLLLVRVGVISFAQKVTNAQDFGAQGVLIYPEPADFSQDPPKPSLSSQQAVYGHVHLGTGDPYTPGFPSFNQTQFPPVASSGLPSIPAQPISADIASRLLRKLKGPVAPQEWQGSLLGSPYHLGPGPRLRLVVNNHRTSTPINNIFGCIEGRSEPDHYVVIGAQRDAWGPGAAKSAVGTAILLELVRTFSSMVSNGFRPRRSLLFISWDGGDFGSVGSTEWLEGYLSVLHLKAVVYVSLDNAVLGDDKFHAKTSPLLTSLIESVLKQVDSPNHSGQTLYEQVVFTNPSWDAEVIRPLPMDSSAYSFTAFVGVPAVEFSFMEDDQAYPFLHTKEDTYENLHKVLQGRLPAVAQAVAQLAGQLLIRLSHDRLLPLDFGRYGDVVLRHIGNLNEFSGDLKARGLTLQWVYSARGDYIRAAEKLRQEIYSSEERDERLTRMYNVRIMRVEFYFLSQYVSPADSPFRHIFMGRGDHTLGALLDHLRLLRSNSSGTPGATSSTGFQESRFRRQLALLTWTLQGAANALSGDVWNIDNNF
inactive: [1] 0.012 | [2] -0.018 | [3] -0.012 | [4] -0.036 | [5] -0.031 | [6] -0.018 | [7] -0.003 | [8] -0.029 | [9] -0.083 | [10] 0.01 | [13] -0.045 | [14] 0.01 | [15] 0.037 | [16] 0.038 | [17] -0.035 | [18] -0.007 | [19] -0.003 | [20] -0.22
active: [11] -0.483 | [12] -0.382

SP3 (UniProt Q02447)
Sequence of UniProt Q02447 (Q02447 whole entry, looked up): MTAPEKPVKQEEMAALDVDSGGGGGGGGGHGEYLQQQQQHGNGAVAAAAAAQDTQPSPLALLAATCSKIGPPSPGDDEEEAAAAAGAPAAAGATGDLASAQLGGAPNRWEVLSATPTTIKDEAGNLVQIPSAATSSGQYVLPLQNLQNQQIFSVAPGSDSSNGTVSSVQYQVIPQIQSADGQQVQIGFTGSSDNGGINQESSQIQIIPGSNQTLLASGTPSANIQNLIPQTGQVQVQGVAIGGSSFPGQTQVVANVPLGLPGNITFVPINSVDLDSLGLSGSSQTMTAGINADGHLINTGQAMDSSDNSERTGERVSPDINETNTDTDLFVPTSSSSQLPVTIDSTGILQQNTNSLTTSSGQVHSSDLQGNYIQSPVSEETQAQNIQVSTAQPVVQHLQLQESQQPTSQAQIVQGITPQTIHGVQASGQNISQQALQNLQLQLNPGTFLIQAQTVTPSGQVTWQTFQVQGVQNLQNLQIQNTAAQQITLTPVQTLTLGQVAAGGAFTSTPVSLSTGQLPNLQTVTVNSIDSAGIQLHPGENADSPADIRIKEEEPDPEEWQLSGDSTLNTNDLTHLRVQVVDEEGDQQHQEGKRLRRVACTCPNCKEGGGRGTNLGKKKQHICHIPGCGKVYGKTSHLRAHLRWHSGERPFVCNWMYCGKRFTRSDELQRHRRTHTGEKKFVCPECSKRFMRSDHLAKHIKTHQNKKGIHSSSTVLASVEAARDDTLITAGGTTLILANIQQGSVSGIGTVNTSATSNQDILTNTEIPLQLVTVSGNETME
inactive: [1] -0.008 | [2] -0.126 | [3] -0.041 | [4] -0.058 | [5] -0.003 | [6] -0.038 | [7] 0.012 | [8] -0.052 | [9] -0.219 | [10] 0.011 | [11] 0.03 | [12] 0.104 | [13] -0.019 | [14] -0.194 | [15] 0.025 | [16] 0.068 | [17] -0.074 | [18] -0.062 | [19] 0.058 | [20] 0.028

SNX12 isoform 1 (UniProt Q9UMY4)
Sequence of UniProt Q9UMY4 (Q9UMY4 whole entry, looked up): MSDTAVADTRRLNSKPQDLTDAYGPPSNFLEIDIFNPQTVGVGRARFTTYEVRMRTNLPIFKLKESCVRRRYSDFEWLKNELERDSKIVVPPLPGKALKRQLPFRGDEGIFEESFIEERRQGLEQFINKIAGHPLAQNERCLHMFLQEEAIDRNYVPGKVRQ
inactive: [1] -0.021 | [2] -0.006 | [3] 0.032 | [4] 0.024 | [5] -0.082 | [6] 0.054 | [7] 0.059 | [8] 0.008 | [9] 0.004 | [10] 0.062 | [11] -0.124 | [13] 0.069 | [14] 0.028 | [15] -0.068 | [16] 0.043 | [17] -0.012 | [18] 0.058 | [19] 0.045
active: [12] -0.252 | [20] -0.275

SRP72 (UniProt O76094)
inactive: [1] 0.024 | [2] -0.01 | [3] 0.034 | [4] -0.009 | [5] 0.171 | [6] 0.037 | [7] 0.09 | [8] 0.046 | [9] 0.143 | [10] 0.078 | [11] -0.093 | [12] -0.518 | [13] 0.119 | [14] 0.001 | [15] -0.104 | [16] -0.034 | [17] 0.03 | [18] 0.047 | [19] 0.119 | [20] -0.168

SMCHD1 (UniProt A6NHR9)
Sequence of UniProt A6NHR9 (A6NHR9 whole entry, looked up): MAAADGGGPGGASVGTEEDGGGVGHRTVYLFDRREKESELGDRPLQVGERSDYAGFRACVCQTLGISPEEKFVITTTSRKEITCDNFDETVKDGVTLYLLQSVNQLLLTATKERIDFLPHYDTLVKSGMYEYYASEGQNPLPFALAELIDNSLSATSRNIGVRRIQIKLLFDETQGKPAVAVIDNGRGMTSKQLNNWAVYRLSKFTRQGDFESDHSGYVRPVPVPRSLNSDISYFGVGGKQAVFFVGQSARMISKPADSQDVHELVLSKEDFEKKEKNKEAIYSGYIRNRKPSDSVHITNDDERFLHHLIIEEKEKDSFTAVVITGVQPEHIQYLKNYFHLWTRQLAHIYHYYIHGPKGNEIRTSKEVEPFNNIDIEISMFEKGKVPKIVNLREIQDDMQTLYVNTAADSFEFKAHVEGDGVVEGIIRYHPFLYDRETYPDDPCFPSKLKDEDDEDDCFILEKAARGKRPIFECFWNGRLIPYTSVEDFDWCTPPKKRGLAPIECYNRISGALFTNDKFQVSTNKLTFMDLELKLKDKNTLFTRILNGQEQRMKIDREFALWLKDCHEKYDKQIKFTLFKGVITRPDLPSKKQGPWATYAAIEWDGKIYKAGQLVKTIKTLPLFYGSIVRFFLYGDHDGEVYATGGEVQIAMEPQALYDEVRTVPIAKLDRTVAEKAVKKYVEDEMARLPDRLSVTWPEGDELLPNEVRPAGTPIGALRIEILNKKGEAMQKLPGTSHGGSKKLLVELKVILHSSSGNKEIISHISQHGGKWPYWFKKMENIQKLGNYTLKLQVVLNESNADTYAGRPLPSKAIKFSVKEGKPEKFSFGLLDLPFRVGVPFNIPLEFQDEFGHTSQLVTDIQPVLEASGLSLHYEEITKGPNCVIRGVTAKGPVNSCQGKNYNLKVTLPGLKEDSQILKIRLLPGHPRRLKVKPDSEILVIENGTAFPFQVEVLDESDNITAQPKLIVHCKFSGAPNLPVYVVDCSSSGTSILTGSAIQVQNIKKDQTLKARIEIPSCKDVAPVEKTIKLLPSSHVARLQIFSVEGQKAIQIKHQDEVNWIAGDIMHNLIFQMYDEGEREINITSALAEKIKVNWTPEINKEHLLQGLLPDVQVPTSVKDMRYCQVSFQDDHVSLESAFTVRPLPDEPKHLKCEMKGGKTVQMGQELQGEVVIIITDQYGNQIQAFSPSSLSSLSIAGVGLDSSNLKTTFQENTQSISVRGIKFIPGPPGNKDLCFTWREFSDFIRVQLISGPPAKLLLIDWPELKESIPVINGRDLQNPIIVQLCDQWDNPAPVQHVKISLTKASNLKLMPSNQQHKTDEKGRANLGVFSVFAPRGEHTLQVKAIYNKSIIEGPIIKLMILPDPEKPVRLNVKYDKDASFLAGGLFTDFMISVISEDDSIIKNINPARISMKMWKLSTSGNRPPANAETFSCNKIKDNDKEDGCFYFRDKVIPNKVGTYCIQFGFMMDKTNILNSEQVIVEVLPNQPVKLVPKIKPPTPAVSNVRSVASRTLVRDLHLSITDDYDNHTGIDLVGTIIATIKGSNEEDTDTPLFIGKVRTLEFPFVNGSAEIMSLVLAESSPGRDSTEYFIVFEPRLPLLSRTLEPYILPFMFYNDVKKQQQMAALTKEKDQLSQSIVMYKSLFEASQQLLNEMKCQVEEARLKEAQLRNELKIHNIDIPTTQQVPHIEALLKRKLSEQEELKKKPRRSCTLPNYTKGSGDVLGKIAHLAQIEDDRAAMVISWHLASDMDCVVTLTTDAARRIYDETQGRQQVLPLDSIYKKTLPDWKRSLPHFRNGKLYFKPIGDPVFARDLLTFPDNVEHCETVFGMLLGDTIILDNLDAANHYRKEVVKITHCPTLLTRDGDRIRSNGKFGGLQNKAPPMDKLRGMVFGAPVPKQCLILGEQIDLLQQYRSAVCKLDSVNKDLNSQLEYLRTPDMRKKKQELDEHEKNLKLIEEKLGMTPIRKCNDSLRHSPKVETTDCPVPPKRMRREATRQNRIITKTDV
inactive: [1] -0.067 | [2] 0 | [3] 0.089 | [4] -0.039 | [5] 0.126 | [6] 0.057 | [7] 0.141 | [8] 0.155 | [9] 0.101 | [10] -0.168 | [11] 0.009 | [12] -0.326 | [13] 0.098 | [14] -0.189 | [15] -0.015 | [16] -0.085 | [17] 0.032 | [18] -0.118 | [19] -0.023 | [20] -0.144
